An excerpt weighted towards active compounds, which were near 21% of everything screened.
Pf growth 96h: Primary qHTS for delayed death inhibitors of the malarial parasite plastid, 96 hour incubation | AID 504834, 2011 | 6.9% of 320,000 active | P. falciparum luciferase reporter growth, 96 h | Potency, µM (top dose mostly 28.7 µM), inactives show top-dose activity change, negative = inhibition, most hits filed as inhibitors; also: potency is read from the fitted curve at half-maximal effect; % is scaled to controls: 0 for no effect and ±100 for the full control effect
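Two parasite generations (96 h, 37 C, 5% CO2) of compound exposure in infected erythrocytes (0.05% parasitemia, 2% hematocrit). Luciferase-reporter P. falciparum; decreased luminescence indicates inhibited growth, aimed at apicoplast-acting delayed death.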
Cycloheximide cs: Cycloheximide Counterscreen for Small Molecule Inhibitors of Shiga Toxin; 12% of 300,000 active; max response, %; cell reporter, cycloheximide protein synthesis inhibition counterscreen; AID 2314, 2010; in the data active = max response mostly above about 13%, no sharp cut-off; inactive = mostly below about 14%; also: read at 38.3 µM for the half of the compounds with a filed dose; 0% is about no effect
AMA1 RON2 block: qHTS for Inhibitors of AMA1-RON; Towards Development of Antimalarial Drug Lead: Primary Screen; AID 720542, 2013; 0.2% of 360,000 active; Plasmodium falciparum AMA1 (3D7) - RON2 peptide interaction; AlphaScreen AMA1-biotinylated RON2 peptide binding; Potency, µM (titrated, usually from 58.2 µM), for the others: at the top dose activity change, negative = inhibition, usual class: inhibitors;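 also: potency is read from the fitted curve at half-maximal effect; 0% = vehicle wells and -100% = peptide control; nearly all actives have a fitted effect of over 45% in size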
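AMA1 (3D7) with his tag at 25 nM final met compounds first, then biotinylated RON2 peptide at 25 nM; detection used donor plus acceptor beads, 10 µg/mL apiece, read by AlphaScreen after 30 min at room temperature.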
Shiga toxin inh: A qHTS for Small Molecule Inhibitors of Shiga Toxin | Vero cells, Shiga toxin protein synthesis inhibition reporter | inhibition, % at 38.7 µM | 9.2% of 290,000 active | AID 2315, 2010; in the data active = inhibition mostly above about 28%, no sharp cut-off; inactive = mostly below about 43%; also: 0% is about no effect
HCV inhibitor: qHTS Assay for Inhibitors of Hepatitis C Virus (HCV); Huh7.5.1 HCVcc-Cre infection, luciferase reporter, 44 h; Potency, µM (top dose mostly 41.8 µM), inactives show at the top dose activity change, negative = inhibition, hits mostly inhibitors; 3.4% of 340,000 active; also: potency is read from the fitted curve at half-maximal effect; % is scaled to controls: 0 for no effect and ±100 for the full control effect
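Whole-lifecycle infectious HCVcc-Cre system; cells 1,000/well, compound then virus (~0.5 moi) added 4 h after plating, 44 h culture. Luciferase read 15 sec following 15 min substrate incubation, room temp.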
Pf growth 48h: Primary qHTS for delayed death inhibitors of the malarial parasite plastid, 48 hour incubation; 5.9% of 310,000 active; Potency, µM (top dose mostly 28.7 µM), for inactives: at the top dose activity change, negative = inhibition, actives largely listed as inhibitors; P. falciparum luciferase growth in erythrocytes, 48 h; also: potency is read from the fitted curve at half-maximal effect; % is scaled to controls: 0 for no effect and ±100 for the full control effect
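Compounds are pin-transferred into medium, infected erythrocytes (2% hematocrit, 0.1% parasitemia final) are added, and plates sit one parasite generation at 37 C in 5% CO2. Detection reagent is then added and luminescence measured.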
* = called active by the depositor; u = inconclusive; x = no result given. Unless noted, calls follow the shape of the dose curve; as a rule, active = well fitted curve in the direction sought with a large enough effect; inconclusive = small, poorly fitted or top-dose-only effect, or another doubt; inactive = no such curve, though single readings can be large; an effect the other way counts as inactive or inconclusive.

SMILES	Pf growth 96h	Cycloheximide cs	AMA1 RON2 block	Shiga toxin inh	HCV inhibitor	Pf growth 48h
CC12C(=O)N(c3cccc4cccnc34)C(=O)C1C1C=CC2C1 (stereo not drawn)	6.6µM*	-4	-4%	-17	1%	x
COCCCn1c(SCC(=O)OC2CCCCC2)nnc1-c1ccco1	u	17*	0%	19	18%	u
CCOc1cc(NC(=O)c2ccccn2)c(OCC)cc1NC(=O)c1ccccc1	43%	0	-2%	-18	-4%	-14%
CC1=Nc2cc(C(=O)N3CCCC3)ccc2Sc2ccc(C)cc21	u	12	-8%	3	1%	9.3µM*
CCN1CCCC1CNC(=O)c1cc2cc(F)ccc2[nH]1 (stereo not drawn)	u	-3	-14%	-4	-13%	u
COc1ccc(Nc2c(C3CC3)nc3nc(C)cc(C)n23)cc1	x	x	1%	x	x	x
COc1ccc2[nH]c(=O)c(CN(Cc3ccc4c(c3)OCO4)C(C)=O)cc2c1	u	1	4%	-3	7%	6%
CN(CC(=O)Nc1ccc(F)cc1)CC(=O)NC1CCCCC1	-15%	x	3%	x	17%	u
COc1cccc(C(=O)N2[C@H](COCc3ccccc3)C=CS2(=O)=O)c1	x	x	-1%	x	x	x
CC(=O)Nc1ccc(/C=N/Nc2nc3ccccc3[nH]2)cc1	u	50*	56%	62*	u	1.9µM*
Nc1nc2ccccc2n1/N=C/c1ccc(-c2ccccc2)o1	14%	25*	-16%	72*	u	20%
CCOc1ccc(OCC)c(NS(=O)(=O)c2cn(C)cn2)c1	u	-7	-7%	-5	13%	10%
O=[N+]([O-])c1ccc2[nH]c(O)c(N=NC3CCS(=O)(=O)C3)c2c1 (stereo not drawn)	24%	0	28%	-2	-15%	17%
CC(=O)NC1=NN(C(C)=O)C(c2cccc([N+](=O)[O-])c2)S1 (stereo not drawn)	-1%	-1	-1%	-11	5%	-9%
CCN(CC)CCCNC(=O)CN1C(=O)CSc2ccc(S(=O)(=O)N3CCOCC3)cc21	u	-3	-1%	-15	22%	-19%
Nc1nc2c(Br)ccc(Br)c2cc1C(=O)NCc1cccc2ccccc12	x	x	38%	x	x	x
COc1cc(NC(=O)COc2ccccc2[N+](=O)[O-])ccc1NC(=O)c1cccs1	12µM*	-1	-3%	-5	u	52%
COc1cc2c(cc1OC)C(C)N(C(=O)c1cc3c(C)cc(C)cc3[nH]1)CC2 (stereo not drawn)	13µM*	-1	-11%	-5	22µM*	10µM*
O=c1c2c([nH]c3ccccc13)C(=C1CCCC1)CC2	0%	1	u	-8	-15%	13µM*
CC(C)(C)NC(=O)C(c1c[nH]c2ccccc12)N(C(=O)Cn1nnc(-c2ccc(Cl)cc2)n1)c1ccccc1F (stereo not drawn)	30%	3	-4%	4	10µM*	u
CC(=O)Nc1cccc(-c2nc3ccccc3[nH]2)c1	u	15	6%	36	10%	75%
O=C1CC(c2ccc(O)cc2)Oc2cc(O)ccc21 (stereo not drawn)	x	x	-4%	x	9%	x
CCCn1c2ccccc2c2nnc(SCCN3CCOCC3)nc21	0%	-3	6%	-8	u	u
CCN(CC(=O)Nc1cc(Cl)ccc1C)CC(=O)NC1CC1	x	x	-6%	x	x	x
COc1ccc(Cc2nc(-c3ccc(Cl)cc3)no2)cc1	0%	21*	-6%	49*	-22%	29%
SMILES	Pf growth 96h	Cycloheximide cs	AMA1 RON2 block	Shiga toxin inh	HCV inhibitor	Pf growth 48h
COc1cc(-c2nnc(CSc3nnc(Nc4ccc(Oc5ccccc5)cc4)s3)o2)cc(OC)c1OC	u	15*	19%	26	5.6µM*	u
COCCCNC1=C(Cl)C(=O)c2ccccc2C1=O	2.3µM*	33*	10%	49*	-15%	4.1µM*
COc1ccc(C(=O)O)cc1S(=O)(=O)Nc1ccccc1Cc1ccccc1	-4%	-7	11%	-16	27%	30%
COc1ccc([N+](=O)[O-])cc1NC(=O)C(C)OC(=O)CSC(C)C(=O)Nc1cc(C)on1 (stereo not drawn)	12%	x	11%	x	u	6%
Cc1ccc(-c2nn(-c3cccc(F)c3)cc2CNCc2cccnc2)o1	26%	10*	-5%	27	1%	u
CCOc1cc(/C=C2\COc3ccccc3C2=O)ccc1OCC(=O)N(C)C	u	-3	3%	-6	u	15µM*
COc1cccc(OCc2nnc(SCC(=O)NCc3ccco3)n2C)c1	9%	8	-11%	-26	20%	-15%
CCN(CC(=O)Nc1c(F)cccc1F)C(=O)c1ccc2c(c1)OCCO2	36%	x	-5%	x	16%	25%
O=C(CSC1=NS(=O)(=O)c2cc(Cl)ccc2N1)c1ccc(Cl)cc1	-12%	x	23%	x	19%	13%
CC(C)[C@H](NC(=O)[C@@H](Cc1c[nH]c2ccccc12)NC(=O)[C@H](Cc1ccc(O)cc1)NC(=O)[C@@H](N)CC(=O)O)C(=O)N[C@H](Cc1c[nH]c2ccccc12)C(=O)N[C@H](Cc1c[nH]c2ccccc12)C(=O)N[C@@H](CCCCN)C(N)=O	x	-3	x	-4	x	x
Cn1ccc(C(=O)OCC(=O)Nc2ccccc2Cl)n1	u	-2	8%	26	3.2µM*	29%
COc1ccccc1CN(Cc1cc2cc3c(cc2[nH]c1=O)OCCO3)Cc1nnnn1Cc1ccco1	1µM*	-2	-75%	-13	3%	u
Cn1cc([C@]2(O)C(=O)Nc3ccc(OC(F)(F)F)cc32)c2ccccc21	x	x	-16%	x	x	x
CCC(C)c1ccc(NC(=O)Nc2cccnc2)cc1 (stereo not drawn)	6%	80*	10%	76*	-11%	u
Cc1ccc(S(=O)(=O)NC(=O)C2(C)CCN2C(=O)Cc2ccc(Cl)cc2Cl)cc1 (stereo not drawn)	x	x	-10%	x	x	x
O=C(Nc1ccc(-c2nnn(CC(=O)N3CCN(C(=O)c4ccco4)CC3)n2)cc1)c1ccccc1F	379%	51*	x	84*	x	26%
NC(=O)c1cccc(-c2cnc(N)c(C(=O)c3cccnc3)n2)c1	x	x	10%	x	u	x
Cc1cc(C)c(S(=O)(=O)N2CCOC2CNC(=O)C(=O)NCCN2CCOCC2)c(C)c1 (stereo not drawn)	15%	-2	6%	-1	37%	u
[O-][N+](=C(c1ccccc1)c1ccccc1)c1ccccc1	x	x	0%	x	12%	x
O=C(c1ccco1)N1N=C(c2ccccc2)CC1c1ccc2nccnc2c1 (stereo not drawn)	7.4µM*	16*	6%	31	u	u

Compound activity as filed in PubChem.
